Screens as filed in PubChem.
ERa coact inh: ERα–SRC-1 coactivator interaction inhibitors, primary screen, biochemical, TR-FRET, ERα LBD, estradiol-bound. TR-FRET ER-alpha LBD / SRC-1 peptide. 86,000 compounds, 1.7% hits. inhibition, % at 25.6 µM; in the data active = inhibition above about 50%;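 note: 0% = receptor plus peptide control and 100% = peptide only without receptor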
ERb coact inh: inhibitors of ERβ-SRC1 coactivator interaction, primary screen, biochemical, TR-FRET, ERβ LBD, SRC-1 peptide | TR-FRET ER-beta LBD / SRC1-Cy5 peptide binding; receptor agonist-loaded with 1 µM estradiol | inhibition, % at 25.6 µM | 86,000 compounds, 1.3% hits | AID 633, 2007;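 active = compounds whose percent inhibition of the receptor-coactivator binding signal exceeds about 50% in the single-dose screen, limit read from the data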;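 note: 0% = receptor plus peptide wells without compound and 100% = peptide-only wells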
FAK blocker: FAK kinase inhibitors, primary screen, biochemical; AID 727, 2007; inhibition, %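 (tested at 7 µM)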; 97,000 compounds, 0.84% hits; biochemical FAK kinase activity assay; in the data active = inhibition above about 19%;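 note: 0% = DMSO and 100% = reference compound high control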
Target sequence (Q05397 whole entry, looked up): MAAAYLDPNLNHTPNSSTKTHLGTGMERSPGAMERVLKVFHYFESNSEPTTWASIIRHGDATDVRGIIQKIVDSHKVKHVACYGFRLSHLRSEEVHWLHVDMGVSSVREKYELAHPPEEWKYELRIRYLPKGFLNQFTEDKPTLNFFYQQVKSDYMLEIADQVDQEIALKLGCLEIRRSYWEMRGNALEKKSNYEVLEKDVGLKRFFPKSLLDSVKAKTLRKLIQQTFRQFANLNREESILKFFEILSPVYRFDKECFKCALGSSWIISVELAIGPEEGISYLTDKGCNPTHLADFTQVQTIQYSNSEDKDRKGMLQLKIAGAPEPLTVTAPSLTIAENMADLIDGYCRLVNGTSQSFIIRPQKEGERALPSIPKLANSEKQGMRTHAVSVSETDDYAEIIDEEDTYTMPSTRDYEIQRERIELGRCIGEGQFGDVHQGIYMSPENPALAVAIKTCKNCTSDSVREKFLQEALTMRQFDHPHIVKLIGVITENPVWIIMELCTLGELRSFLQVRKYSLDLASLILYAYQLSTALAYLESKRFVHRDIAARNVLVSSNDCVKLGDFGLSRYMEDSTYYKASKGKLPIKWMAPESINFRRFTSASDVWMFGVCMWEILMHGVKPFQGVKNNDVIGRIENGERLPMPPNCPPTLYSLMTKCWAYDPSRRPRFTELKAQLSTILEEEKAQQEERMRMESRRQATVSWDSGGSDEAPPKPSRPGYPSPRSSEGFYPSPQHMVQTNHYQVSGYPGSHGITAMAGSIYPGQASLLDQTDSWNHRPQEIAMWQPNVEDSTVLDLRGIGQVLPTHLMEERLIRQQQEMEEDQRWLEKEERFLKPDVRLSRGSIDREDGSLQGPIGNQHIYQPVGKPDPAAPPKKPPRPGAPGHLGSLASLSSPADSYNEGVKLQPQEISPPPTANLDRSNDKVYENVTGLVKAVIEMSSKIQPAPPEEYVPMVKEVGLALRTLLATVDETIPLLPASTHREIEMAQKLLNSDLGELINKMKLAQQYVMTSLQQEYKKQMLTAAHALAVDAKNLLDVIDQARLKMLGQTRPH
ERa SRC1 pot: enhancers of ERα–SRC-1 coactivator binding, primary screen, biochemical, TR-FRET, ERα LBD, low estradiol; 86,000 compounds, 1.3% hits; AID 639, 2007; coactivator binding (% of control), % at 25.6 µM; TR-FRET ERalpha-LBD/SRC-Cy5 coactivator binding, 2 h; 100 = basal binding, no effect; Estrogen receptor (Homo sapiens), P03372; in the data active = activity above about 200%;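 note: binding measured in presence of low estradiol as agonist stimulus; 0% = peptide alone without receptor and 100% = receptor with peptide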
An asterisk follows results filed as active; nt = not tested or not shown; [ ] = remark or other dose. The list is not random: actives were taken first. Their share in the collection is about 3.2%.

SMILES | ERa coact inh | ERb coact inh | FAK blocker | ERa SRC1 pot
CSc1nc(-c2ccccc2)c(-c2ccccc2)[nH]1 | nt | nt | 11 | nt
CC1CC(C)(C)NCc2ccccc21 (configuration not stated) | 2 | 88*[fluorescence artefact?] | -2 | 106
CC1CCCC(C)N1C(=O)Cn1cc(/C=C2/C(=O)Nc3ccccc32)c2ccccc21 (configuration not stated) | -5 | 0 | 5 | 100
CSc1nc2ccccc2n1Cc1cccc(F)c1 | 2 | 75*[fluorescence artefact?] | 4 | 93
CCCc1cc(C(=O)NCc2ccco2)no1 | -2 | 10 | -1 | 100
Cc1ccc(NC2=CC(=O)C(=O)c3ccccc32)cc1 | -8 | 4 | 26* | 109
Nn1c(Nc2ccccc2)nc2ccccc2c1=O | -2 | 2 | 9 | 124
CN(Cc1ccccc1)S(=O)(=O)c1ccc(NS(=O)(=O)Cc2ccccc2)cc1 | 20 | 14 | 1 | 72
Cc1cc2cc(CNC(=O)c3ccc(S(=O)(=O)N4CCCC4)cc3)ccc2n1C | 21 | 32 | -12 | 293*[fluorescence artefact?]
Cc1cc(C)cc(Oc2cc(NC(=O)c3cn(C)nc3C)cc([N+](=O)[O-])c2)c1 | nt | nt | 4 | nt
Cc1ccc(Cn2c(SCC(=O)Nc3cccc(C)n3)nc3c2c(=O)n(C)c(=O)n3C)cc1 | 4 | 8 | nt | 165
CCOC(=O)CCC(=O)Nc1ccccc1C(N)=O | 53* | -3 | 5 | 129
O=C(NCc1ccco1)c1ccc2c(=O)n(Cc3ccco3)c(SCC(=O)N3CCCC3)nc2c1 | 15 | 8 | 9 | 193
C=CCSc1nc2sc(C)c(C)c2c(=O)n1CC=C | 6 | -2 | -2 | 88
Cn1c2ccccc2c2nnc(SCc3ccc4nonc4c3)nc21 | 55*[fluorescence artefact?] | 29 | -6 | 77
Cc1noc(C)c1C(=O)N1CCN(C(=O)c2sc3cc(Cl)ccc3c2Cl)CC1 | -4 | 69*[fluorescence artefact?] | -1 | 111
CN(c1ccc(C(=O)NCc2ccc3c(c2)OCO3)cc1)S(C)(=O)=O | -2 | 81*[fluorescence artefact?] | 3 | 101
CC1CN(c2nc3c(c(=O)n(Cc4ccc(Cl)c(Cl)c4)c(=O)n3C)n2C)CC(C)O1 (configuration not stated) | -8 | 2 | 3 | 92
Cc1cc(NC(=O)C(C)C)ncc1NC(=O)Cc1ccccc1 | -31 | -36 | 4 | 123
COc1ccc(N2CCN(Cc3cc(=O)oc4cc(-c5ccccc5)c(O)cc34)CC2)cc1 | 64*[fluorescence artefact?] | 43 | 0 | 70
Cc1cccc(C(=O)NNC(=O)c2cc3cc4ccccc4nc3s2)c1 | nt | nt | 0 | nt
CCC(=O)Nc1ccc(C(=O)CSc2nc3ccccc3cc2CC)cc1 | nt | nt | 7 | nt
Cc1cccc(NC(=S)N/N=C/c2ccc([N+](=O)[O-])s2)c1 | nt | nt | -5 | nt
CN(CC(=O)Nc1sccc1C#N)C1CCCCC1 | 79*[fluorescence artefact?] | 60*[fluorescence artefact?] | 12 | 36
COc1ccccc1N1CCN(C(=O)C2CCN(S(=O)(=O)c3ccc(Cl)cc3)CC2)CC1 | nt | nt | 1 | nt
SMILES | ERa coact inh | ERb coact inh | FAK blocker | ERa SRC1 pot
COc1ccc(C2=NOC(C(=O)NCc3ccc(F)cc3)C2)cc1OC (configuration not stated) | 70*[fluorescence artefact?] | 34 | 2 | 67
CCc1ccccc1NS(=O)(=O)c1ccc2[nH]cc(C(=O)NCC3CCCO3)c(=O)c2c1 (configuration not stated) | 65* | 31 | 0 | 22
Cc1cc(N2CCN(C(=O)c3ccco3)CC2)n2nc(C)c(-c3ccc(Cl)cc3)c2n1 | 55*[fluorescence artefact?] | 55*[fluorescence artefact?] | nt | 282*
Cc1cccc(OCC(=O)Nc2ccc3c(c2)OCCO3)c1 | -27 | -10 | -1 | 92
O=C(N/N=C/c1ccccc1)c1sccc1OCc1ccc(F)cc1 | nt | nt | -2 | nt
CC(=O)N1CCN(c2ccc(S(=O)(=O)N3CCCCC3)cn2)CC1 | 3 | -7 | -10 | 115
O=C(CSc1nnnn1-c1ccccc1)c1cc2ccccc2oc1=O | 7 | 25 | 0 | 86
Cc1ccc(NC(=O)CSc2nnnn2-c2ccc3c(c2)OCO3)cc1C | 56*[fluorescence artefact?] | 38 | 3 | 330*
CCCCN1c2ccccc2N(CCCO)c2cc(C)nnc21 | 3 | -1 | -1 | 103
Cc1ccc(-n2ncc(C(=O)NCc3ccc4c(c3)OCO4)c2NC(=O)c2ccco2)cc1C | 12 | 11 | 4 | 97
Fc1cccc2sc(Nc3nnc(-c4ccccc4)o3)nc12 | 17 | 7 | -10 | 92
O=C1c2ccccc2C2NC(=O)C3(CCCCC3)N12 (configuration not stated) | 0 | 1 | nt | 110
COC(=O)/C=c1/s/c(=C(/C#N)C(=O)N2CCCCC2)n(-c2ccccc2)c1=O | -2 | -3 | nt | 103
CCc1ccc2nc(SCC(=O)N3CC(=O)Nc4ccccc43)c(C#N)cc2c1 | 5 | -13 | 0 | 360*
N#Cc1ccc(NC(=O)c2sc3cc(C(F)(F)F)cnc3c2-c2cccs2)cc1 | 18 | 17 | -1 | 330*[fluorescence artefact?]
COc1cc(OC)c(C2N(c3ccc(Cl)cc3)C(=O)C3CCCN32)cc1OC (configuration not stated) | 1 | -8 | -1 | 114
Cc1ccc(S(=O)(=O)N2CCC(C(=O)N[C@H](C(=O)NCc3ccco3)C(C)C)CC2)cc1 | 57*[fluorescence artefact?] | 50*[fluorescence artefact?] | 1 | 98
CCN(CC)CCCN1C(=O)C(O)=C(C(=O)c2cccs2)C1c1ccccn1 (configuration not stated) | -39 | -20 | -2 | 102
CCC(=O)Nc1ccc2nc(C)n(CC(=O)Nc3ccccc3)c(=O)c2c1 | -17 | -11 | -4 | 96
CCOc1ccc(Br)cc1C1C(C(=O)OC)=C(N)Oc2cc(N(C)C)ccc21 (configuration not stated) | -1 | 3 | 2 | 113
Oc1ccccc1-c1nc(N2CCN(Cc3ccccc3)CC2)c2ccccc2n1 | -12 | -3 | 0 | 237*[fluorescence artefact?]
O=C(c1cnccn1)N1CCc2ccccc21 | 79*[fluorescence artefact?] | 97*[fluorescence artefact?] | nt | 23
O=c1[nH]c2cc3c(cc2cc1C(c1nnnn1C1CCCCC1)N1CCSCC1)OCCO3 (configuration not stated) | 21 | 35 | 1 | 254*[fluorescence artefact?]
COc1ccc(NC(=O)OC(C)C)cc1 | -2 | -8 | 1 | 109
CCCC1=NN2C(=N)/C(=C\c3ccc(SCc4ccco4)o3)C(=O)N=C2S1 | 84*[fluorescence artefact?] | 70* | 11 | 61
O=C(Cc1cn2ccsc2n1)OCc1nc2ccccc2s1 | 64* | 64*[fluorescence artefact?] | 4 | 37
CCn1c2ccccc2c2cc(C3N=C(N)Nc4nc5ccccc5n43)ccc21 (configuration not stated) | 27 | 34 | -1 | 277*[fluorescence artefact?]
c1ccc(-c2nc(N3CCCCCC3)nc(-n3ccnc3)n2)cc1 | -1 | -1 | 2 | 73
Cc1ccc(C)c(C(=O)NCc2ccncc2)c1 | 28 | 47 | -2 | 52
CCn1c(=O)c2c(n3cnnc13)-c1ccccc1CC21CCCCC1 | -7 | 20 | -2 | 102
